HCV inh = blocks hepatitis C virus. Huh7.5.1 HCVcc-Cre infection, luciferase reporter, 44 h. Potency, µM (highest dose often 41.8 µM), for the others: top-dose activity change, negative = inhibition, usual class: inhibitors. actives 3.4% (n = 340,000). AID 651820; active = well fitted inhibition curve with a large enough effect; inconclusive = small, poorly fitted or top-dose-only effect, or another doubt; inactive = no such curve, though single readings can be large or run the other way; also: potency is read from the fitted curve at half-maximal effect
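After 44 h co-culture of compound, cells and HCVcc-Cre (~0.5 moi), substrate is added for 15 min at room temperature and luciferase measured over 15 sec. Cells were seeded at 1,000/well and pre-cultured 4 h.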
LASV entry inh = inhibitors of Lassa virus binding or cell entry | Lassa virus pseudotype entry inhibition, cell reporter | Potency, µM (highest dose often 37.9 µM), without a hit: at the top dose activity change, negative = inhibition, usual class: inhibitors | actives 1.2% (n = 300,000) | AID 540256; calls by dose curve; tested in HEK293 cells; also: potency is read from the fitted curve at half-maximal effect; nearly all actives have a fitted effect of over 50% in size
VACV Venus inh = inhibitors of vaccinia virus (Venus reporter); actives 0.46% (n = 330,000); Potency, µM (top dose mostly 36.5 µM), for inactives: top-dose activity change, negative = inhibition, actives largely listed as inhibitors; Vaccinia virus Venus reporter expression, fluorescence; calls by dose curve; tested in A549 cells; also: potency is read from the fitted curve at half-maximal effect; nearly all actives have a fitted effect of over 30% in size
HCMV inh = blocks human cytomegalovirus replication. HFF cells, HCMV-luciferase reporter, 72 h; active compounds read low. activity change, negative = inhibition, % at 57.5 µM. actives 4.5% (n = 410,000). AID 1259415; in the data active = activity change below about -60%; inconclusive = no clear call, values can overlap the other calls; inactive = above about -39%
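Steps: HFFs plated, 16 h 37C; compounds added; HCMV-luciferase added to MOI 1 PFU/cell; 72 h 37C; OneGlo reagent, 5 min room temperature; luminescence read, normalized to controls.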
MARV entry inh = inhibitors of Marburg virus binding or cell entry; Marburg virus pseudotyped entry inhibition, cell reporter; Potency, µM (doses to about 37.8 µM), without a hit: at the highest dose activity change, negative = inhibition, most hits filed as inhibitors; AID 540276; actives 1.8% (n = 300,000); calls by dose curve; tested in HEK293 cells; also: potency is read from the fitted curve at half-maximal effect
Vaccinia mCherry = inhibitors of vaccinia virus infection (mCherry reporter signal); Potency, µM (series often up to 36.5 µM), for the others: at the highest dose activity change, negative = inhibition, actives largely listed as inhibitors; actives 0.63% (n = 310,000); AID 720579; Vaccinia virus mCherry reporter infection, fluorescence; calls by dose curve; tested in A549 cells; also: potency is read from the fitted curve at half-maximal effect; nearly all actives have a fitted effect of over 35% in size
* = called active by the depositor; i = inactive; u = inconclusive; x = no result shown; + = active, no number; [ ] = another dose, or the depositor's remark. In the library only some 7.8% were active in any assay of this set; here they are far more common. % is scaled to controls: 0 for no effect and ±100 for the full control effect.

SMILES | HCV inh | LASV entry inh | VACV Venus inh | HCMV inh | MARV entry inh | Vaccinia mCherry
O=C(c1ccc(F)cc1)C(CN1CCOCC1)c1ccccc1 (stereo not drawn) | 11µM* | u | 13µM* | -77* | u | 14µM*
CCC[C@H]1[C@@H](NC(=O)NCCCC(=O)OCC)CC[C@@]23CCCN2C(=O)CCC[C@@H]13 | x | x | x | 4 | x | x
CC1CCN(S(=O)(=O)c2ccc3c(c2)N(CC(=O)NC(C)C)C(=O)CS3)CC1 | x | x | 2% | 14 | -27%[46.1 µM] | -9%
Cc1ccc(-c2cc3ccccc3nc2N2CCOCC2)cc1 | 10µM* | 19%[46.1 µM] | -6% | -29 | 19%[46.1 µM] | i
CCC(c1nnc(SCC(=O)Nc2ccc(Cl)cc2C(F)(F)F)n1C1CCCCC1)N(C)C (stereo not drawn) | 1% | 13µM* | -21% | -36 | u | -6%
Cc1ccc(C#C[C@@H]2C=C[C@H](Oc3ccc4c(c3)OCO4)[C@@H](CO)O2)c(C)c1 | x | x | x | x | 11%[14.2 µM] | x
COc1ccccc1-c1cn[nH]c1-c1ccc(OCc2ccccc2)cc1O | -19% | 1%[46.1 µM] | -1% | -25 | u | u
O=C(Nc1ccc(Cl)c(-c2nc3ccccc3o2)c1)c1cccc2c(Cl)cccc12 | x | -28%[46.1 µM] | -5% | 19 | 3%[46.1 µM] | -6%
COc1ccc(C(=O)Nc2nc(-c3ccc(Br)cc3)ns2)cc1 | x | u | -19% | u | 4%[46.1 µM] | -17%
CCOC(=O)c1c(S(=O)(=O)N2CCC(C(=O)Nc3ccc(F)cc3F)CC2)c(C)n(C)c1C | x | 0%[46.1 µM] | -6% | -14 | x | 0%
COc1ccc(C(c2nnnn2C2CCCCC2)N2CCN(C/C=C/c3ccccc3)CC2)cc1 (stereo not drawn) | x | x | -10% | 15 | x | i
O=C(NCC1CCN(Cc2ccc(F)cc2)CC1)C1CCCN(c2ncnc3c2nc2n3CCCCC2)C1 (stereo not drawn) | u | x | x | -61* | x | x
O=S(Cc1ccccc1)c1ccccc1 (stereo not drawn) | 34% | 5%[46.1 µM] | -7% | -20 | 25% | i
Ic1ccccc1CN[C@@H]1C2CCN(CC2)[C@H]1C(c1ccccc1)c1ccccc1 | x | x | x | x | 4.6µM* | x
CC1CCCN(C(=O)CNC(=O)c2sc3ccccc3c2Cl)C1 (stereo not drawn) | u | 2% | -20% | 1 | 0% | -2%
CC1=C(C(=O)NCc2cccc(Br)c2)C2(CCCCC2)OC1=O | x | 12%[46.1 µM] | -5% | -12 | x | -10%
C[C@@]12C(=O)Nc3cc(Cl)ccc3C(=O)N1[C@H]1c3cc(Br)ccc3OC[C@@H]1[C@@H]2c1ccccc1 | 10µM* | x | -23% | -64* | x | -4%
COC(=O)c1c(C)oc2ccc(NS(=O)(=O)c3cc(OC)ccc3OC)cc12 | 1% | u | u | -62* | u | u
Cc1ccc(NC(=S)N(CCCN2CCCC2)Cc2cccn2Cc2ccc(Cl)cc2)cc1C | u | u | -13% | -25 | u | u
COc1ccc(/C=N\NC(=O)c2c(C)nc3ccc(Br)cn23)cc1 | 3% | u | u | -69* | -9% | u
COc1ccc(-c2nc(NC(C)=O)sc2-c2ccc(OC)cc2)cc1 | u | 1% | -13% | 7 | -3%[46.1 µM] | -16%
COC(=O)[C@@]1(C#N)CC(=O)N([C@@H](C)c2ccccc2)[C@H]1c1ccc(OC)cc1 | x | x | x | -3 | x | x
CCC(=O)c1cn(CC(=O)Nc2ccccc2)c2ccccc12 | -11% | u | -19% | 3 | u | -20%
CN(C)c1ccc(/C=C/c2cc[n+]([O-])c3ccccc23)cc1 | x | x | -7% | x | x | 32%
CCOC(=O)c1[nH]c2c(c1Cc1ccccc1)C(=O)CC(c1ccc(OC)cc1)C2 (stereo not drawn) | x | 11%[46.1 µM] | -10% | -30 | u | -12%
SMILES | HCV inh | LASV entry inh | VACV Venus inh | HCMV inh | MARV entry inh | Vaccinia mCherry
CC1=C(C(N)=O)C(c2ccc(C)cc2)n2nc(SCc3ccccc3)nc2N1 (stereo not drawn) | x | -13%[46.1 µM] | -4% | -3 | u | -1%
Cc1c(C(=O)Nc2ccc(F)cc2)oc2ccc(S(=O)(=O)N3CC(C)CC(C)C3)cc12 (stereo not drawn) | u | u | -6% | -12 | u | -3%
Cc1cccc(C)c1-c1ccc(CN2C(CC(C)C)C(=O)N(Cc3cn(CC4CCCCC4)nn3)CCS2(=O)=O)cc1 (stereo not drawn) | 6% | x | -9% | -100* | x | u
CCOC(=O)C1=C(COC(=O)/C=C/c2ccc(OC)cc2)NC(=O)NC1C (stereo not drawn) | 3.2µM* | u | -27% | -5 | -23% | u
COc1ccc(-n2ncc(C(=O)Nc3ccc4c(c3)OCCO4)c2C2CCN(C(=O)OC(C)(C)C)CC2)cc1 | x | u | -17% | + | x | -21%
CC/C=C/CC(=O)N[C@@H](c1ccccc1)[C@@H](O)C(=O)O[C@H]1C[C@@]2(O)[C@@H](OC(=O)c3ccccc3)C3[C@](C)(C(=O)[C@H](OC(C)=O)C(=C1C)C2(C)C)[C@@H](O)C[C@H]1OC[C@@]31OC(C)=O (stereo partly drawn) | -27% | x | u | -91* | x | -9%
O=C(NCCCN1CCCC1=O)c1cc(-c2cccnc2)nc2ccc(Cl)cc12 | -2% | -29% | -1% | -33 | 4% | -3%
COc1ccc(CCCc2nnc(SCC(=O)Nc3ccc(C)cc3)o2)cc1C | x | 14%[46.1 µM] | -7% | -7 | x | 9%
O=C1OC(/C(=C\Nc2cc(Cl)ccc2O)[N+](=O)[O-])c2ccccc21 (stereo not drawn) | -25% | 19% | -22% | -77* | u | u
CN1CCc2c(OCC(=O)N3CCCc4ccccc43)cccc2C1=O | -26% | u | -14% | -11 | 3.2µM* | -20%
COC(=O)[C@H](CCSC)NC(=O)Cn1cc(C)c(=O)[nH]c1=O | 0.5µM* | x | -3% | -19 | x | i
Cc1ccc(C)c(N=Nc2ccc(O)c3ncccc23)c1 | 6.3µM* | x | x | -84* | x | x
COc1ccccc1N1CCN(C(=O)c2cc3c(=O)oc4ccccc4c3s2)CC1 | x | 8%[46.1 µM] | -5% | 1 | 8%[46.1 µM] | -10%
Nc1nonc1-n1nnc(C(=O)N/N=C/c2ccc3c(c2)OCO3)c1-c1ccccc1 | u | x | -5% | -70* | 19%[46.1 µM] | -5%
CCC1Nc2ncnc(N3CCOCC3)c2N(Cc2ccc(OC)cc2)C1=O (stereo not drawn) | 8% | x | -18% | -10 | x | i
CN1CCN(Cc2cccc(Oc3ccc(Cl)cc3)c2)CC1 | u | 2% | -18% | -61* | u | -11%
CS(=O)(=O)Nc1cc(C(=O)N2CCNC(=O)C2)c2c(c1)ncn2CCc1ccccc1 | x | x | 0% | x | x | i
COC(=O)c1ccccc1NC(=O)CN1CCN(C23CC4CC(CC(C4)C2)C3)CC1 | -13% | u | -11% | -16 | 5.8µM* | -20%
Cc1ccccc1OCc1n(CC(=O)OC2CC(C)CCC2C(C)C)c2ccccc2[n+]1C (stereo not drawn) | u | u | 11µM* | -96* | 3.5µM* | u
COc1ccc(CNC(=O)c2c(C)oc3c2C(=O)c2ccccc2C3=O)cc1 | 4%[8.37 µM] | -14% | 8.9µM* | u | 6% | 7.1µM*
CC(C)c1ccc(NC(=O)C2(C)Cc3c(-c4cccc(C(N)=O)c4)ccnc3O2)cc1 (stereo not drawn) | x | x | -11% | 18 | x | -11%

High-throughput results (PubChem)
